Only some compounds are listed: those with a hit (about 5.5% of all), similar ones and a draw of the others.
RORg inh: qHTS for inhibitors of ROR gamma transcriptional activity; Drosophila S2 Gal4-RORgamma UAS-luciferase reporter, 20 h; Potency, µM (highest dose often 53.6 µM), for the others: top-dose activity change, negative = inhibition, usual class: inhibitors; 310,000 tested, 5.4% active; AID 2551, 2010; note: % is set by controls: 0 for no effect and ±100 for the full control effect; nearly all actives have a fitted effect of over 60% in size
Target sequence (P51450 whole entry, looked up, the tested form may be a part): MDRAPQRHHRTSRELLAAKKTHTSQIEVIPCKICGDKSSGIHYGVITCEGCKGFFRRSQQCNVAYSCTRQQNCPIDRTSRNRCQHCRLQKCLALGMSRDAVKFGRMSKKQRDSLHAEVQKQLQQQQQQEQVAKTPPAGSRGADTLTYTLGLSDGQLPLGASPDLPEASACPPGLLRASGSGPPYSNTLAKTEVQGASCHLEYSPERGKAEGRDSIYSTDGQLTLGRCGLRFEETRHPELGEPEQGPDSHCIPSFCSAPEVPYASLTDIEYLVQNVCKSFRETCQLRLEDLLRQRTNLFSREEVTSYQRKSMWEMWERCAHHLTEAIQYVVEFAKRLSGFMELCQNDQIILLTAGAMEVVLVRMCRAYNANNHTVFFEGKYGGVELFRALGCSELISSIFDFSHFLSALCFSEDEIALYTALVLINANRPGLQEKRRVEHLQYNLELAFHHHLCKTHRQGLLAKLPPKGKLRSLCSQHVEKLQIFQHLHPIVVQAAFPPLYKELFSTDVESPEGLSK
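Stable Schneider cell line, Gal4 DNA-binding domain fused to ROR gamma, UAS-luciferase. Cmpd 1 hr RT → CuSO4 700 uM final → 20 hr RT → luciferase reagent 10 min → luminescence.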
BCR signal inh: qHTS Assay to Find Inhibitors of Chronic Active B-Cell Receptor Signaling. ABC-DLBCL IkBa-CBG/CBR reporter, luminescence ratio, 4 h. Potency, µM (doses to about 46.1 µM), for inactives: at the top dose activity change, negative = inhibition, usual class: inhibitors. 340,000 tested, 0.05% active. AID 493014, 2011; active = well fitted inhibition curve with a large enough effect in the signal ratio, with a control signal flat, not every such curve was filed as active; inconclusive = small, poorly fitted or top-dose-only effect, or effect the other way, or a change in a side signal; the % refers to the signal ratio;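 note: plate controls were basal doxycycline-induced cells for no effect and cells given 10 µM MG132 for full effect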
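TMD8 human ABC-DLBCL cells with doxycycline-inducible IκBα–green luciferase fusion and unfused red luciferase, in 0.5% FBS medium; compounds up to 46 uM, 4 h at 37C. Green/red luminescence ratio, filter-overlap corrected, fitted to concentration-response curves.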
uPA generation: qHTS for Inhibitors of Cell Surface uPA Generation. cell surface uPA generation assay, qHTS. 330,000 tested, 0.31% active. Potency, µM (top dose mostly 38.3 µM), without a hit: at the top dose activity change, negative = inhibition, most hits filed as inhibitors. AID 540303, 2011; active = well fitted inhibition curve with a large enough effect; inconclusive = small, poorly fitted or top-dose-only effect; inactive = no such curve, though single readings can be large or run the other way; tested in mouse RAW 264.7 cells; note: % is set by controls: 0 for no effect and ±100 for the full control effect; nearly all actives have a fitted effect of over 55% in size
VP16 counter: VP16 counterscreen qHTS for inhibitors of ROR gamma transcriptional activity; Drosophila S2 Gal4-VP16 UAS-luciferase, luminescence, 20 h; AID 2546, 2010; 310,000 tested, 3.5% active; Potency, µM (titrated, usually from 53.6 µM), for inactives: top-dose activity, negative = inhibition, actives largely listed as inhibitors;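 note: Gal4-VP16 expression switched on by copper sulfate through the metallothionein promoter; % is set by controls: 0 for no effect and ±100 for the full control effect; nearly all actives have a fitted effect of over 50% in size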
Integrin act MD: qHTS for Activators of Integrin-Mediated Alleviation for Muscular Dystrophy. alpha7betagal myoblasts, beta-gal FDG fluorescence, 48 h. Potency, µM (titrated, usually from 38.3 µM), for inactives: at the top dose activation, hits mostly activators. 350,000 tested, 0.064% active. AID 624291, 2012;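 note: 100% = response of the positive control SU9516; nearly all actives have a fitted effect of over 60% in size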
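alpha7betagal+/- myoblasts (passage 13, 250/well) treated 48 h at 37C with compounds at 1:260 dilution of DMSO stock. Lysed, then beta-galactosidase activity read as FDG fluorescence (ex 480/em 540) after 30 min, with pre-read for autofluorescence.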
Mito fusion yeast: qHTS Assay for Small Molecule Inhibitors of Mitochondrial Division or Activators of Mitochondrial Fusion | S. cerevisiae fusion-defective mutant growth rescue, CellTiterGlo 48 h | Potency, µM (series often up to 46.1 µM), for the others: top-dose growth rescue (activation), actives largely listed as activators | 320,000 tested, 0.23% active; note: % of control where 0% means no effect; nearly all actives have a fitted effect of over 45% in size
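Compounds are tested for their ability to restore growth of mitochondrial fusion-defective yeast strains at non-permissive 37C in YPEG medium over 48 hours. Viability is quantified by luciferase luminescence.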
Active calls of the source: *; ? = inconclusive; · = not tested or not shown; [ ] = another dose, or the depositor's remark. Unless noted, calls come from the whole dose curve; as a rule, active = well fitted curve in the direction sought with a large enough effect; inconclusive = small, poorly fitted or top-dose-only effect, or another doubt; inactive = no such curve, though single readings can be large; an effect the other way counts as inactive or inconclusive. Potency is the fitted concentration of half-maximal effect.

SMILES	RORg inh	BCR signal inh	uPA generation	VP16 counter	Integrin act MD	Mito fusion yeast
Nc1nonc1C(=O)N/N=C/c1cc(Br)ccc1O	-2%	?	-12%	0%	-24%	26%
C=CC[C@@H]1C=C[C@H](O/N=C(\C)CCN2CCc3nc(-c4ccccc4)c(-c4ccccc4)cc3C2)[C@H](CO)O1	-7%[10 µM]	·	·	-6%[10 µM]	·	·
COc1ccccc1N1CCN(c2ccnc3cc(Cl)ccc23)CC1	13%	20µM*	-14%	8%	-15%	20%
C(=N\Nc1nc(N2CCCC2)nc(N2CCCC2)n1)/c1ccccc1OCc1ccccc1	2.8µM*	1%	1%	-21%	10%	-4%
COCCn1c(=O)c(-c2cccs2)nc2cnc(N3CCNCC3)nc21	-34%	·	·	0%	·	·
COC(=O)[C@@]1(Cc2ccc(F)cc2)[C@H]2c3cc(C(=O)N4CCCC4)n(CCN4CNCC4=O)c3C[C@H]2CN1C(=O)c1ccccc1	17%	·	·	-15%	·	·
Cc1ccc(SCCN2CCN(CCc3ccccc3)CCC2=O)cc1	0%	-12%	-3%	8%	-20%	14%
Cc1ccccc1OCC(=O)N/N=C/c1cccc2cccnc12	11µM*	?	-5%	14µM*	-53%	-2%
CC(NC(=O)c1cccc(F)c1)C1CC2CCC1C2 (stereo not given)	·	·	5%	·	?	·
COCc1nnc(NC(=O)c2ccc(S(=O)(=O)N3CCCCCC3)cc2)o1	2.2µM*	0%	1%	0.28µM*	-21%	1%
CC1=C(C(=O)OCC2CCCO2)C(c2ccsc2)C2=C(CCCC2=O)N1 (stereo not given)	-5%	0%	-3%	-14%[10 µM]	-22%	2%
Cn1cccc1/C=N\NC(=O)Cc1ccc(Br)c2ccccc12	?	-7%	?	11µM*	-44%	-5%
CCc1ccc(Nc2cc(C)nc3ncnn23)cc1	-16%[1.91 µM]	?	-2%	-2%	18%	-3%
CNC(=O)[C@]1(C(F)(F)F)C[C@H](CCC2CCCCC2)CCCO1	7%	·	·	-19%	·	·
COc1cc(CNCc2ccccn2)ccc1OCc1ccc(Cl)cc1Cl	11µM*	1%	-9%	-23%	-54%	-10%
Cc1ccc(C(=O)Oc2cccc(NC(=O)c3ccccc3)c2)cc1C	2%	-8%	-2%	2%	13%	10µM*
CN(C)CCCNc1ncnc2oc(-c3ccccc3)c(-c3ccccc3)c12	-40%	0%	-3%	-14%	?	-28%
CC(=O)C1=C(c2ccc(Br)cc2)N(C(C)=O)n2c(nnc2C2CCCCC2)S1	·	0%	·	·	·	·
O=C(O)c1cc(S(=O)(=O)NC(CO)C(O)c2ccc([N+](=O)[O-])cc2)ccc1Br (stereo not given)	-18%	2%	5%	4%	-1%	-3%
CCOc1ccc(C(=O)NC(=S)Nc2ccc(NC(=O)CC)cc2)cc1[N+](=O)[O-]	-32%	-2%	-2%	-7%	24%	-3%
Cc1cccn2c(=O)c(C=NCc3ccccc3)c(NCCO)nc12	-18%	4%	11%	-1%	-14%	-1%
COc1ccc(OC)c(NC(=O)CCN2CCCCCC2)c1	-19%	2%	-3%	-8%	23%	-2%
O=C(COC(=O)c1c(Cl)cccc1Cl)NCC1CCCO1 (stereo not given)	·	·	-11%	·	13%	·
Cc1cccc(NC(=S)NNC(=S)NC2CCCCC2)c1C	13µM*	?	-1%	?	0%	7%
FC(F)(F)c1cnc(N2CCCN(C(=S)Nc3ccccc3)CC2)c(Cl)c1	7.9µM*	-1%	3%	?	-42%	1%
SMILES	RORg inh	BCR signal inh	uPA generation	VP16 counter	Integrin act MD	Mito fusion yeast
Cc1ccccc1-n1c(C)n[nH]c1=S	?	-16%	11%	-5%	?	-4%
COc1cc(/C=C/C(=O)CC(=O)/C=C/c2ccc(O)c(OC)c2)ccc1O	11µM*	?	?	16µM*	·	1%
Cc1nnnn1/C(=C\c1ccccc1)C(=O)OCC(=O)N(C)C1CCS(=O)(=O)C1 (stereo not given)	11µM*	?	-3%	0%	15%	1%
CCn1c(SCC(=O)Nc2ccc(Cl)cc2)nc2nc3c(cc2c1=O)CCCC3	14µM*	-4%	5%	13µM*	26%	1%
COc1ccc(C(=O)O)cc1S(=O)(=O)Nc1cc(Cl)ccc1N1CCOCC1	·	-3%	1%	·	16%	-4%
CC(C)c1ccc(NC(=O)CSc2nc(=O)n(Cc3ccccn3)c3c2CCC3)cc1	·	0%	·	·	·	·
CC(=O)Nc1nc(NC(=O)/C=C/c2ccccc2)n(-c2ccccc2)n1	0.28µM*	0%	-5%	0.89µM*	-19%	0%
O=C(C[C@H]1C[C@H](C(=O)N2CCOCC2)[C@@]2(CCC3CCCC3)c3[nH]c4ccc(Cl)cc4c3CCN2C1=O)NCCCn1ccnc1	·	?	13µM*	·	-4%	·
Cc1ccc(C2CC(=O)Oc3c(C(C)C)ccc(C)c32)cc1 (stereo not given)	-12%	·	·	-10%	·	·
O=C(N/N=C/c1cn(-c2cccs2)nc1-c1ccccc1)c1ccccc1Br	5.6µM*	?	-10%	6.3µM*	-27%	?
CC(=O)N1CCC2(CC1)C/C(=N\NC(=S)Nc1ccc(C)cc1)c1cc(O)ccc1O2	10µM*	10%	-29%	?	10%	-11%
Cc1ccc(C)c(Cn2nnc3c(=O)[nH]c(C(=O)NCc4ccco4)nc32)c1	7%[10 µM]	9%	-10%	1%	0%	4%
Cc1cc(N/N=C/c2cccc(Cl)c2)nc(-n2nc(C)cc2C)n1	0.071µM*	-21%	2%	1.3µM*	-34%	6%
COc1cc(/C=C2\SC(N)=NC2=O)ccc1OCC(=O)Nc1ccccc1C	·	1%	3%	·	12%	1%
CCOC(=O)c1nn(-c2ccc(Cl)cc2)c2nnc(Cc3ccc(C)cc3)c(=O)n12	-12%	1%	3%	22µM*	23%	3%
O=C(N/N=C/c1ccccn1)c1ccc([N+](=O)[O-])cc1Cl	11µM*	-1%	2%	?	-14%	1%
O=C(c1c(O)c2ccc(Cl)cc2[nH]c1=O)C1CC1	7%	·	·	-1%	·	·
Cc1cccc(-n2ncc3c(N4CCN(c5ccccc5)CC4)ncnc32)c1	·	16%	·	·	·	-4%
CCn1c(SCC(=O)N2CCN(c3ccccc3)CC2)nnc1-c1c[nH]c2ccccc12	?	-2%	7.9µM*	?	-13%	-4%
O=C(N/N=C/c1cn(-c2ccccc2)nc1-c1ccc(F)cc1)c1ccc2c(c1)OCO2	2.2µM*	?	7%	?	23%	2%

Screening data from PubChem.
